Results filed as inconclusive are left out. Unmarked numbers belong to inactive results. Active and inactive are the calls of the source. Calls come from the whole dose curve.
test: p53 small molecule agonists, cell-based qHTS assay with rat liver microsomes (AID 1963578); conditions: HCT-116 p53RE-bla, beta-lactamase ratio, 16 h; series mostly up to 66 µM; activation: at the top concentration
Excerpt: U.S. Tox21 Program National Center for Advancing Translational Sciences [NCATS] Division of Preclinical Innovation [DPI] U.S. Environmental Protection Agency [EPA] National Institutes of Environmental Health Sciences [NIEHS] National Toxicology Program [NTP] U.S. Food and Drug Administration [FDA] Tox21 Assay Overview: p53, a tumor suppressor protein, is activated following cellular insult, including DNA damage and other cellular stresses. The activation of p53 regulates cell fate by inducing DNA repair, cell cycle arrest, apoptosis, or cellular senescence. The activation of p53, therefore, is a good indicator of DNA damage and other cellular stresses. […] The activation of the reporter gene under culture conditions can be detected by fluorescence intensity. This cell line was used to screen the Tox21 10K compound library in the condition of presence of rat liver microsomes and to identify agonists that activate the p53 signaling pathway after in vitro metabolic activation (Ooka et al., Archive of Toxicology 96:1975-1987, 2022).
Tox21 Assay Protocol Summary: The p53RE-bla cells were dispensed at 4,000cells/3ul/well in 1536-well black-clear bottom plates. After the assay plates were incubated at 37 C, 5% CO2 incubator for 5 hours, 23 nL of compounds dissolved in DMSO, positive controls or DMSO only was transferred to the assay plate. Following compound addition, 3 uL of rat liver microsomes (Molecular Toxicology, Boone, NC) at final concentration of 0.5 mg/mL and 1uL of Beta-Nicotinamide adenine dinucleotide 2-phosphate (NADPH) at final concentration of 0.5 mg/mL were transferred to the assay plate. The plates were incubated at 37 C for 16 hours. 1 uL of LiveBLAzer detection mixture was added to each well and the plates were incubated at room temperature in the dark for 2 h.
% is set by controls: 0 for no effect and ±100 for the full control effect; potency is the fitted concentration of half-maximal effect.

SMILES | activation | Potency
CCCCCCCCCCCCCCCCC(C(=O)O)C(O)(CC(=O)O)C(=O)O (stereo not given) | -0.0881% [at 30.3 µM] | –
O=C(O)Cc1cc(I)c(Oc2ccc(O)c(I)c2)c(I)c1 | -0.736% | –
CCN(Cc1ccccc1)c1ccccc1 | -3.01% | –
O=C(CC(=O)c1ccccc1)c1ccccc1 | -1.77% | –
O=C(O)CCc1nc2ccccc2[nH]1 | 1.33% [at 30.3 µM] | –
COc1cc(C(=O)NC2CCN(C)CC2)ccc1Nc1ncc2c(n1)N(C1CCCC1)CC(F)(F)C(=O)N2C | 3.79% | –
c1cc(OCC2CO2)cc(OCC2CO2)c1 (stereo not given) | 3.96% | –
[Cl][Au]([Cl])[Cl] | -7.04% | –
CCCCCCCC/C=C/CCCOC(C)=O | -2.47% | –
CN(C)CCCN1c2ccccc2Sc2ccc(C(F)(F)F)cc21 | 0.854% [at 30.3 µM] | –
COC(=O)/C=C/C(C)=C\C=C\C(C)=C\C=C\C=C(C)\C=C\C=C(C)\C=C\C(=O)O | -2.69% | –
NC(=O)c1nc(-c2cccc(-c3cc(F)ccc3OCC(F)(F)C(F)(F)F)c2)n[nH]1 | -2.89% | –
O=C1C=CC(=O)N1c1cccc(N2C(=O)C=CC2=O)c1 | -3.06% | –
CC(C)Nc1ccc(NC(C)C)c2c1C(=O)c1ccccc1C2=O | 8.79% [at 30.3 µM] | –
C=CCOCC(O)CCl (stereo not given) | -1.13% | –
CCCCCCCCOC(=O)c1cc(O)c(O)c(O)c1 | -3.64% | –
CCCCCCCCCCCC(=O)OCC | 18.9% | –
CC(CN)CCCN (stereo not given) | 0.769% | –
CC(=O)/C(C)=C/C1C(C)=CCCC1(C)C (stereo not given) | -1.26% | –
CC(C)C=O | -0.632% | –

SMILES | activation | Potency
CC1(C)[C@@H](OC(=O)CCC(=O)O)CC[C@]2(C)[C@H]3C(=O)C=C4[C@@H]5C[C@@](C)(C(=O)O)CC[C@]5(C)CC[C@@]4(C)[C@]3(C)CC[C@@H]12 | -12.7% [at 30.3 µM] | –
CC(C)COC(=O)CC(C(=O)OCC(C)C)S(=O)(=O)O (stereo not given) | 2.41% | –
NC(=O)c1ccccc1C(N)=O | 0.119% | –
C=CCCCCCCC=C | 0.0743% | –
C=CC(=O)OCCCCCCOC(=O)C=C | – | inactive
CC(C)(C)c1ccc(C(=O)O)cc1 | -2.64% | –
CC(=O)OC/C=C(/C)CCC=C(C)C | 0.419% | –
CC(C)=CCC[C@](C)(O)[C@@H]1CC=C(C)CC1 | -5.05% | –
CO[C@@]12[C@H](COC(N)=O)C3=C(C(=O)C(C)=C(N)C3=O)N1C[C@@H]1N[C@@H]12 | – | 4.46 µM (active)
CCCCCCCCCCCCCCCCCCNC(=O)OC1CCN(C(=O)OC[C@H](COC(=O)N(Cc2cccc[n+]2CC)C(=O)c2ccccc2OC)OC)CC1 | -7.22% [at 30.3 µM] | –
C1CCOC1 | -1.49% | –
CCCC(CC)c1ccccc1 (stereo not given) | -5.08% | –
C=CC(=O)[O-].C=CC(=O)[O-].[Zn+2] | 0.339% | –
CN(C)CCOC(c1ccccc1)c1ccc(Br)cc1 (stereo not given) | 0.504% [at 30.3 µM] | –
O=C(CCCN1CCN(c2ccc(F)cc2)CC1)NC1c2ccccc2CSc2ccccc21 (stereo not given) | -0.572% [at 30.3 µM] | –
COc1cc2nc(N3CCN(C(=O)C4COc5ccccc5O4)CC3)nc(N)c2cc1OC (stereo not given) | -1.91% [at 30.3 µM] | –
O=[N+]([O-])c1ccc(NCCO)c(OCCO)c1 | 1% | –
C1CCC(C(CC2CCCCN2)C2CCCCC2)CC1 (stereo not given) | -3.87% [at 30.3 µM] | –
N=C(N)N | 1.06% [at 30.3 µM] | –
CNCC(O)c1ccc(O)c(O)c1 (stereo not given) | 1.1% [at 30.3 µM] | –
